Common to all, as to assay: DAPPL (digital affinity profiling via proximity ligation, sequencing); 10 mM Tris-HCl pH 7.5, 50 mM NaCl, 1 mM DTT, 4% glycerol, room temperature, 30 min; GST-TFs on glutathione beads, 16-mer random dsDNA library, 0.1% formaldehyde crosslink after washing; high values mean tight binding
One test has as its target T1, FEV (Homo sapiens, UniProt Q99581 1-238).
T1 sequence: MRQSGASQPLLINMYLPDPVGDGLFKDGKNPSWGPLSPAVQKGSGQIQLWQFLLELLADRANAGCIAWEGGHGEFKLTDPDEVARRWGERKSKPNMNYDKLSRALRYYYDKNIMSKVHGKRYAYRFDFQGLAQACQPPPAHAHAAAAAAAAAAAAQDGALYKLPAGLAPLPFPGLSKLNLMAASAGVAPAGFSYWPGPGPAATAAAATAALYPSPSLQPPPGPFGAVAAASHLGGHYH
The settings on record: protein: recombinant; tags: N-terminal GST; dsDNA, one strand shown. The procedure, abridged:
(§1)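 In yeast, human transcription factors were expressed with a GST fusion, then pulled down on glutathione beads and given DNA barcodes. Pooled with a tag-only sample, they were exposed to 200 nmole of a 16-mer random double-stranded DNA library (Tris/NaCl/DTT/glycerol buffer, room temperature, 30 min), washed, crosslinked with 0.1% formaldehyde, proximity-ligated using BsaI/T4 ligase for 1 h at 37 °C, PCR-amplified and read on an Illumina NextSeq500. Each hexamer's frequency of reads for a factor, divided by the matching frequency for the tag-only sample, gives the binding signal.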

For another test, the target named is ETV5 (Homo sapiens, UniProt P41161 1-510). Particulars: protein: recombinant; tags: N-terminal GST; dsDNA, one strand shown. The procedure, abridged:
as §1

For another test, the target named is HSF1 (Homo sapiens, UniProt Q00613 1-529). Particulars: protein: recombinant; tags: N-terminal GST; chain copies: 3; dsDNA, one strand shown. The essentials:
as §1

Another test addresses T2, SPIC (Homo sapiens, UniProt Q8N5J4 1-248).
T2 sequence: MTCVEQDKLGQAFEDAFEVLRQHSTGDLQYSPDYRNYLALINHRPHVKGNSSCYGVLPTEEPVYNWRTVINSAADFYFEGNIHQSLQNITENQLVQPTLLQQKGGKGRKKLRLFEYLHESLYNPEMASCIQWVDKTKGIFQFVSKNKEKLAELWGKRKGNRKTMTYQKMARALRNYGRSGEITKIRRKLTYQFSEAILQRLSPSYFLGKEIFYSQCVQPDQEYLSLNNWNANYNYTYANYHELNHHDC
Particulars: protein: recombinant; tags: N-terminal GST; dsDNA, one strand shown. The procedure, abridged: as §1

The next test has as its target ELF4 (Homo sapiens, UniProt Q99607 1-663). Particulars: protein: recombinant; tags: N-terminal GST; dsDNA, one strand shown. The procedure, abridged:
as §1

The next test deals with T3, ELK4 (Homo sapiens, UniProt P28324-2 1-405).
T3 sequence: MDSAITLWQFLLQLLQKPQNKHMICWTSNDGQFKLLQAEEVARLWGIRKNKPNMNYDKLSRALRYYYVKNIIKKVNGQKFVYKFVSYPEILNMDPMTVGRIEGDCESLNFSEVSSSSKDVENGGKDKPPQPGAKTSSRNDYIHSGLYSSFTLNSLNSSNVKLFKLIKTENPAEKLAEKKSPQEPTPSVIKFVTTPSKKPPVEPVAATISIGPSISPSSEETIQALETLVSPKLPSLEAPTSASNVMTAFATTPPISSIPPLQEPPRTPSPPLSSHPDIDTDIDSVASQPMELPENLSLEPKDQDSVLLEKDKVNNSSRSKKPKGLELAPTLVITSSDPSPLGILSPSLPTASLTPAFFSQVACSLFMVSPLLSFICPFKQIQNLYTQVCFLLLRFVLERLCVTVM
Particulars: protein: recombinant; tags: N-terminal GST; dsDNA, one strand shown. The procedure, abridged: as §1

For a further test, the target named is T4, ETV2 (Homo sapiens, UniProt O00321 1-342).
T4 sequence: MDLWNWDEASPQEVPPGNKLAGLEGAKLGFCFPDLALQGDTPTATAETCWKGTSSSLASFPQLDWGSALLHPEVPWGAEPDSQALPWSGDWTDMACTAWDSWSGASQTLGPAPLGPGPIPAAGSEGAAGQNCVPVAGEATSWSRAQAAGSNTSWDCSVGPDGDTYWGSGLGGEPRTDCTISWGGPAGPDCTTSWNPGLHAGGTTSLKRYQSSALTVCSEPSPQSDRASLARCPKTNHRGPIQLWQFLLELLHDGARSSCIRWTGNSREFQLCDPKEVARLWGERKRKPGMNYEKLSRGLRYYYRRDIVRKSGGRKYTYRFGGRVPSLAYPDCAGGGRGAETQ
The settings on record: protein: recombinant; tags: N-terminal GST; dsDNA, one strand shown. The procedure, abridged:
as §1

The next test addresses T5, ELF3 (Homo sapiens, UniProt P78545 1-371).
T5 sequence: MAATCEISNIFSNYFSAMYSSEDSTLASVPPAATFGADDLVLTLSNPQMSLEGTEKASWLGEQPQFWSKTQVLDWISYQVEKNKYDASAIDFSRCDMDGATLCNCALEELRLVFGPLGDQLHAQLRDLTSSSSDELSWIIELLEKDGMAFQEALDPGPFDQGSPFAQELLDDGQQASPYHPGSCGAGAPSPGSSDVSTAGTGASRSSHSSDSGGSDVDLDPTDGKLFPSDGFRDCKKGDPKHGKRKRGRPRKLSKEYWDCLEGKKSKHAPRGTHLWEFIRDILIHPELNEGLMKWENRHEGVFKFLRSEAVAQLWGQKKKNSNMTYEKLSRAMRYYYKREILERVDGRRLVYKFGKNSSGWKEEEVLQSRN
Particulars: protein: recombinant; tags: N-terminal GST; dsDNA, one strand shown. The procedure, abridged: as §1

Another test addresses CRX (Homo sapiens, UniProt O43186 1-299). Particulars: protein: recombinant; tags: N-terminal GST; dsDNA, one strand shown. The essentials:
as §1

A further test has as its target ETV1 (Homo sapiens, UniProt P50549 1-477). Particulars: protein: recombinant; tags: N-terminal GST; dsDNA, one strand shown. The procedure, abridged: as §1
Another test concerns the target T6, ERF (Homo sapiens, UniProt P50548 1-548).
T6 sequence: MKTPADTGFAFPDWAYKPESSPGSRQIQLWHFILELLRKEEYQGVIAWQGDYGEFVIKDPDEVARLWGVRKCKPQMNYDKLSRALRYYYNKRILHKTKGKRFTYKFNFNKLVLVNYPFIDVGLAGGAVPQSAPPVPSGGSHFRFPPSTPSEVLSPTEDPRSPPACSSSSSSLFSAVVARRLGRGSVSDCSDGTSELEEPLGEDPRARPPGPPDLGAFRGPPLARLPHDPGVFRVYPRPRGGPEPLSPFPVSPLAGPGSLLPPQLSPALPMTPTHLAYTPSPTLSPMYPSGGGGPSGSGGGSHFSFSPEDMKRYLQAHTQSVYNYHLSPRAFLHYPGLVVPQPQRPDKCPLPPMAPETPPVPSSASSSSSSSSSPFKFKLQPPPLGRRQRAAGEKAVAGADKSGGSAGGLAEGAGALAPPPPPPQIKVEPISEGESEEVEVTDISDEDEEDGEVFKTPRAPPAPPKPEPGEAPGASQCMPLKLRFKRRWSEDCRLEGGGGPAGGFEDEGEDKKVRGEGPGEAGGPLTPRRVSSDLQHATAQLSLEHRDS
Particulars: protein: recombinant; tags: N-terminal GST; dsDNA, one strand shown. The procedure, abridged:
as §1

For another test, the target named is T7, ETV3L (Homo sapiens, UniProt Q6ZN32 1-361).
T7 sequence: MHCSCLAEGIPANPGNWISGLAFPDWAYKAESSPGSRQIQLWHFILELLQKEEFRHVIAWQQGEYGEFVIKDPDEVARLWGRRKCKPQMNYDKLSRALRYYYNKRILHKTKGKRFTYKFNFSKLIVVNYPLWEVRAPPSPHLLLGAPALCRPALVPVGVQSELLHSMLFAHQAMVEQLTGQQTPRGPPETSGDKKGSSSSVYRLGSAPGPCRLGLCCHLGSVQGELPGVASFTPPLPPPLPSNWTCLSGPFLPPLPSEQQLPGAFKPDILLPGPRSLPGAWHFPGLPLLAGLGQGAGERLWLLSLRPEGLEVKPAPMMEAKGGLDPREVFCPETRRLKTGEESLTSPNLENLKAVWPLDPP
The settings on record: protein: recombinant; tags: N-terminal GST; dsDNA, one strand shown. The procedure, abridged: as §1

The target of the next test is T8, ETS2 (Homo sapiens, UniProt P15036 1-469).
T8 sequence: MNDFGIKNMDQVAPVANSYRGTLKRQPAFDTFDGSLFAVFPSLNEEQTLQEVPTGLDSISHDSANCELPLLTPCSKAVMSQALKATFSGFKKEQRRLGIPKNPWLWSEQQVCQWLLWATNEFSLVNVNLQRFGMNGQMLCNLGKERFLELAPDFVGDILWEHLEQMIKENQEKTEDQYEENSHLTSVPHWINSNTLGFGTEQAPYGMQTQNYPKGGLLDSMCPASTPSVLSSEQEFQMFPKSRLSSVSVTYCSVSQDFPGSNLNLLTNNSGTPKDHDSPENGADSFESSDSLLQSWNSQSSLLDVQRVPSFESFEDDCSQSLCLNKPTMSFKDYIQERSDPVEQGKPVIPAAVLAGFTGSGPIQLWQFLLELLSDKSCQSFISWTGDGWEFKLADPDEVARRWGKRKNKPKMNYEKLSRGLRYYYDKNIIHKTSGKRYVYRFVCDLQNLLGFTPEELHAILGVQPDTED
Particulars: protein: recombinant; tags: N-terminal GST; dsDNA, one strand shown. The procedure, abridged: as §1

A further test has as its target T9, SPDEF (Homo sapiens, UniProt O95238 1-335).
T9 sequence: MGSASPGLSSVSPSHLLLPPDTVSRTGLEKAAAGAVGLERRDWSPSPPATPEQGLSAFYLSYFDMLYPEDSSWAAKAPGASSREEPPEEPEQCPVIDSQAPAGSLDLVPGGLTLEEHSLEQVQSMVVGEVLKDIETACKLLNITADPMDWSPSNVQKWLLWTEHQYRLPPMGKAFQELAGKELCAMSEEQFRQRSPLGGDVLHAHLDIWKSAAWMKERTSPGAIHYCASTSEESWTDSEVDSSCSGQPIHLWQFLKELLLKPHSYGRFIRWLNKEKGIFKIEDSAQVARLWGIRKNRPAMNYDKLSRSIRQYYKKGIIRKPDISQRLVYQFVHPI
The settings on record: protein: recombinant; tags: N-terminal GST; dsDNA, one strand shown. The procedure, abridged: as §1

The next test has as its target T10, ETV7 (Homo sapiens, UniProt Q9Y603 1-341).
T10 sequence: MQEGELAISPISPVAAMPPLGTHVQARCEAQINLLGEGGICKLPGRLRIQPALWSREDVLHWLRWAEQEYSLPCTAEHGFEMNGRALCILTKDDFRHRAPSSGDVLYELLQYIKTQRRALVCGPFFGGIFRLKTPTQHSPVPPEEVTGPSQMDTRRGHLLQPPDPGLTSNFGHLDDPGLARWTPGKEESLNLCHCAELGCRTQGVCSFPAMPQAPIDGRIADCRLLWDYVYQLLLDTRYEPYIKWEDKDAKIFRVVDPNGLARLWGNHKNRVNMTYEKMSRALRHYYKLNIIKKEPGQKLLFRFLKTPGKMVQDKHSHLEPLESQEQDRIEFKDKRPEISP
Particulars: protein: recombinant; tags: N-terminal GST; dsDNA, one strand shown. The essentials: as §1

In another test the target is T11, ELF5 (Homo sapiens, UniProt Q9UKW6-2 1-255).
T11 sequence: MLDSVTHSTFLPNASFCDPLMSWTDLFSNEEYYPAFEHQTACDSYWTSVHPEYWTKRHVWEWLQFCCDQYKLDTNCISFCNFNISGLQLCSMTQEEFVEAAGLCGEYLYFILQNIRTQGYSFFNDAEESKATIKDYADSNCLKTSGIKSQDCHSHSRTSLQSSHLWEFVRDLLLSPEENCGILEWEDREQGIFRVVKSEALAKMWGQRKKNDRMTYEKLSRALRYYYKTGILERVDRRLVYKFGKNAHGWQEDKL
The settings on record: protein: recombinant; tags: N-terminal GST; dsDNA, one strand shown. The procedure, abridged: as §1

Another test concerns the target T12, ETV3 (Homo sapiens, UniProt P41162-2 1-143).
T12 sequence: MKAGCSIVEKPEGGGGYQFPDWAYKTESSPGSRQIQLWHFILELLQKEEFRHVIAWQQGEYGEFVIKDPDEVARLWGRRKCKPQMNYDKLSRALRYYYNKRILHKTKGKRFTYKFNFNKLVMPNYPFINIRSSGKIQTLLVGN
Particulars: protein: recombinant; tags: N-terminal GST; dsDNA, one strand shown. The essentials: as §1

The next test addresses ETV6 (Homo sapiens, UniProt P41212 1-452). Particulars: protein: recombinant; tags: N-terminal GST; dsDNA, one strand shown. The procedure, abridged:
as §1

Chain of CRX (O43186 whole entry): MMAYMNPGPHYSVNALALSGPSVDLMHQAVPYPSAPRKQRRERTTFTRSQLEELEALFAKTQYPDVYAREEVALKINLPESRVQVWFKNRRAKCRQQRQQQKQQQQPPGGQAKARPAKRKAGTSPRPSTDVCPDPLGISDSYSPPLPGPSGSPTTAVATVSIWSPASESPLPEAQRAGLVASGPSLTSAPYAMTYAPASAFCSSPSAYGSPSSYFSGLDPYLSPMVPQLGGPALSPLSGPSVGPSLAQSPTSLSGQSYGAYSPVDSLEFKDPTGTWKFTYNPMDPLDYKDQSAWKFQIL
Chain of ETV5 (P41161 whole entry): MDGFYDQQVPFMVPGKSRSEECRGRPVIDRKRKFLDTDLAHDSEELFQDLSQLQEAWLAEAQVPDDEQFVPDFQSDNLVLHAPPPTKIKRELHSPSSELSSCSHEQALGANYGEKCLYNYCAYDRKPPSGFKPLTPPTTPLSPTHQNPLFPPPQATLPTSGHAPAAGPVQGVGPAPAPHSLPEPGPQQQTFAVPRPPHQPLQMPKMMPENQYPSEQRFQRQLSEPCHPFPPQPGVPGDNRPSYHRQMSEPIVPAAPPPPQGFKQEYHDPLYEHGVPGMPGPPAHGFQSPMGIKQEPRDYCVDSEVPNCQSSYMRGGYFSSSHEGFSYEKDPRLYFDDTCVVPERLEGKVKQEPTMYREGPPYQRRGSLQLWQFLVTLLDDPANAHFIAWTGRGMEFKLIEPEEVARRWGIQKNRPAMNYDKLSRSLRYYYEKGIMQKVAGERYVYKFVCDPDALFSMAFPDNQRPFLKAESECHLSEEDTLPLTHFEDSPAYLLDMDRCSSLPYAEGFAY
Chain of ETV6 (P41212 whole entry): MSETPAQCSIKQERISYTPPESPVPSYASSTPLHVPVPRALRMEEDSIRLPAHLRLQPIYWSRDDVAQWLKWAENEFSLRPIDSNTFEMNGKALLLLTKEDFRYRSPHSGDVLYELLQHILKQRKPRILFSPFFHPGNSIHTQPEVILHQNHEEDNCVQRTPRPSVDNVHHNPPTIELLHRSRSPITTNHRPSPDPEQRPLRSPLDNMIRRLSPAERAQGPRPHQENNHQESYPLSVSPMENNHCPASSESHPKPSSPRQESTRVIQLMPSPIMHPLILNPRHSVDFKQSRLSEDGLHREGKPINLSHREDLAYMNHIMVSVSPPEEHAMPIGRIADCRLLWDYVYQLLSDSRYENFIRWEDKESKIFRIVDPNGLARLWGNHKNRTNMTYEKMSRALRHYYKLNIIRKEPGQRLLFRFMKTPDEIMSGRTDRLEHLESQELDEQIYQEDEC
Chain of HSF1 (Q00613 whole entry): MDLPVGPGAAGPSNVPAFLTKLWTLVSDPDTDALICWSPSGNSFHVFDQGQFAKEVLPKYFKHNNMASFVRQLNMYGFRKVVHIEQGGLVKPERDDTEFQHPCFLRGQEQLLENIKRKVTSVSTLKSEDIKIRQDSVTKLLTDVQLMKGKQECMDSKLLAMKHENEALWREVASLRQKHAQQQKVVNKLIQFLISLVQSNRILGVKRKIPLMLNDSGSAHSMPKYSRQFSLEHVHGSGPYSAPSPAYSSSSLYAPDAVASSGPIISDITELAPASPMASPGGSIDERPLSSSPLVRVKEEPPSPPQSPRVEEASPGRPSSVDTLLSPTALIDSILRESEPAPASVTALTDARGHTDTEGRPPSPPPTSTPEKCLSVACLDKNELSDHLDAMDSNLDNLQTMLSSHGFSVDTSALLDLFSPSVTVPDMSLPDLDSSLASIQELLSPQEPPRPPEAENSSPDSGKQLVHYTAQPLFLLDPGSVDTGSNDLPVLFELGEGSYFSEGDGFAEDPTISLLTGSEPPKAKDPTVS
Chain of ETV1 (P50549 whole entry): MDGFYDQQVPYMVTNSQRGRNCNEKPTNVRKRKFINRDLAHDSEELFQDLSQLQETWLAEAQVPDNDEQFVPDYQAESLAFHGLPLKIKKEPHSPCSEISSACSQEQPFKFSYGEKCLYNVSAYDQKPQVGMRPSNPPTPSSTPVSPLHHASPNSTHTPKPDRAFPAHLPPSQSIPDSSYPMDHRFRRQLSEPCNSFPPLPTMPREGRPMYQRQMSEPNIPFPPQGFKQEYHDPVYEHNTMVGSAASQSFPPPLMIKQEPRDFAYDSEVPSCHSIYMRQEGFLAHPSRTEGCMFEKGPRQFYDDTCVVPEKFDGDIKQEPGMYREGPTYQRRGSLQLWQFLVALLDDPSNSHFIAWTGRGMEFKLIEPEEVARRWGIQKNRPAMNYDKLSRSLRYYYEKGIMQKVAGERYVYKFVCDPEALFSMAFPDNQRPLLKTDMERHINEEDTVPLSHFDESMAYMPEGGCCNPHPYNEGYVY
Chain of ELF4 (Q99607 whole entry): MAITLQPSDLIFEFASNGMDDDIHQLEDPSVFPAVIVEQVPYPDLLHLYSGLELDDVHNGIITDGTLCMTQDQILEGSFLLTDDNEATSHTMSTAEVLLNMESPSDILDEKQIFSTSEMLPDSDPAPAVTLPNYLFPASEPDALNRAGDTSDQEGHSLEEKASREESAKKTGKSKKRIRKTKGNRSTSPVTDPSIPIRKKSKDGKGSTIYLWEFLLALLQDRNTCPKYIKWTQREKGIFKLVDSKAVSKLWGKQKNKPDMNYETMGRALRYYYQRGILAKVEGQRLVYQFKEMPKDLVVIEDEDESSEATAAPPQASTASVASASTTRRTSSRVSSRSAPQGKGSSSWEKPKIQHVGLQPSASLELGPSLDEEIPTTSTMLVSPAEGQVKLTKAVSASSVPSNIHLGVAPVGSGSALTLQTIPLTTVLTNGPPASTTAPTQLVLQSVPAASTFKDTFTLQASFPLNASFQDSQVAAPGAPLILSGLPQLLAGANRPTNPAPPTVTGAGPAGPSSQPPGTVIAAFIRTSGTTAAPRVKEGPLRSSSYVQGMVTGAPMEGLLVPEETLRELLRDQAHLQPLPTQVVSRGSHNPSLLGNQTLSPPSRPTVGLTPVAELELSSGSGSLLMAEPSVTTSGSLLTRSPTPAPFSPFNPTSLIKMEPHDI

For the sequence TACTGT, the binding signal was 1.11 fold enrichment (6-mer frequency, TF over GST control) with FEV; 1.15 fold enrichment (6-mer frequency, TF over GST control) with ETV5; 1.05 fold enrichment (6-mer frequency, TF over GST control) with HSF1; 1.1 fold enrichment (6-mer frequency, TF over GST control) with SPIC; 1.12 fold enrichment (6-mer frequency, TF over GST control) in the test with ELF4; 1.25 fold enrichment (6-mer frequency, TF over GST control) with ELK4. Besides, the binding signal was 1.34 fold enrichment (6-mer frequency, TF over GST control) with ETV2; 1.03 fold enrichment (6-mer frequency, TF over GST control) with ELF3; 1.11 fold enrichment (6-mer frequency, TF over GST control) with CRX; 1.17 fold enrichment (6-mer frequency, TF over GST control) with ETV1; 1.2 fold enrichment (6-mer frequency, TF over GST control) with ERF; 1.15 fold enrichment (6-mer frequency, TF over GST control) with ETV3L. Also, the binding signal is 1.16 fold enrichment (6-mer frequency, TF over GST control) with ETS2; 1.11 fold enrichment (6-mer frequency, TF over GST control) in the test with SPDEF; 1.04 fold enrichment (6-mer frequency, TF over GST control) with ETV7; 1.14 fold enrichment (6-mer frequency, TF over GST control) in the test with ELF5; 1.13 fold enrichment (6-mer frequency, TF over GST control) in the test with ETV3; 1.1 fold enrichment (6-mer frequency, TF over GST control) in the test with ETV6.

These data come from PMC7862700, “An all-to-all approach to the identification of sequence-specific readers for epigenetic DNA modifications on cytosine”.
